Our source for the growth inhibition values is PubChem BioAssay (NCI).

Each structure is given as a SMILES string. About 79,000 compounds went through this panel and 15% of them were active in at least one assay; those are over-represented in the sample as a whole. Unmarked numbers belong to inactive results. Active and inactive are the calls of the source. Cut-off read from the data, not from the text of the source: active = growth inhibition above about 70%; inactive = the rest.

The first test in a line: NCI Yeast Anticancer Drug Screen. Data for the cln2 rad14 strain (AID 165).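 Note: 0% = growth equal to vehicle treated cultures.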 The settings on record: S. cerevisiae cln2 rad14 strain, at 50.0 µM, active compounds read high. In short, it runs like this: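 Test compounds were added to cln2 rad14 yeast cultures; inhibition of growth was then determined by comparison with vehicle treatment.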
Turning to `Nc1nc(N)nc(COc2ccccc2Cl)n1`, the growth inhibition is 9.4%.

With `Cc1ccc(S(=O)(=O)N2CN3CN(C2)CN(S(=O)(=O)c2ccc(C)cc2)C3)cc1`, the growth inhibition was 9.05%.

`CC(C)(C)C1CCC(=NO)CC1` (centres undefined): the growth inhibition was 18.3%.

Turning to `COc1cccc(NC(=O)CC(=O)N/N=C/c2ccc(N(CCC#N)CCC#N)c(I)c2)c1`, the growth inhibition is 9.55%.

As for `c1ccc2c(c1)ccc1c3ccccc3ncc21`, the growth inhibition was 35.5%.

Turning to `c1ccc(-c2cc(-c3ccncc3)cc(-c3ccncc3)n2)cc1`, the growth inhibition is 18.6%.

Consider `O=C1C=CC(=O)N1n1c(-c2ccccc2)n[nH]c1=O`, for which the growth inhibition is -2.8%.

Consider `O=C1OCC2CC1C(=O)O2` (centres undefined), for which the growth inhibition is 4.7%.

In the case of `CN1C(=O)C(O)(c2c3c(c(C4(O)C(=O)N(C)c5ccccc54)c4c2OCO4)OCO3)c2ccccc21` (centres undefined), the growth inhibition is -7.35%.

In the case of `CCOC(=O)CC1CC(C)(C(=O)OCC)C(=O)CC1=O` (centres undefined), the growth inhibition was 8.35%.

For `CN(C)CC(CN(C)C)C(=O)O`, the growth inhibition was 22%.

With `COC(=O)[C@]1(C)CCCn2c(=O)n(-c3ccccc3)c(=O)n21`, the growth inhibition was 9.75%.

As to `COc1ccc(-n2[nH]c3c(cnc4ccccc43)c2=O)cc1`, the growth inhibition was -10.8%.

On to `CN(C)c1cc(N(C)C)c2cc(C#N)ccc2n1`, for which the growth inhibition was -5.45%.

In the case of `N#CC(C#N)c1ccc(C(C#N)C#N)cc1`, the growth inhibition was -16%.

In the case of `Cc1n[n+](Cc2ccccc2)c2sc(N)nn12`, the growth inhibition was 20%.

In the case of `N#CC(c1cccs1)C1CCCCC1` (centres undefined), the growth inhibition is -11.8%.

As for `N=c1nc2n(cc1F)[C@@H]1O[C@H](CO)[C@@H](O)[C@@H]1O2`, the growth inhibition was 8.55%.

For the molecule `O=C(CCC1CCCCC1)OC1CCCC1`, the growth inhibition was -5.1%.

Take `Cc1ccc(S(=O)(=O)OCC(C)C(c2ccccc2)c2ccccc2)cc1` (centres undefined): the growth inhibition is -20.9%.

Regarding `CC1(C)[C@H]2CC[C@@]1(C)C(=O)[C@H]2[N+](=O)[O-]`, the growth inhibition is 7.85%.

As for `O=c1onc2c3ccccc3ncn12`, the growth inhibition was -11.4%.

A further test in a line: NCI Yeast Anticancer Drug Screen. Data for the bub3 strain (AID 167). The following applies: S. cerevisiae bub3 mutant strain, at 50.0 µM, active compounds read high. Summed up: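 Growth of a checkpoint-deficient yeast mutant is measured after compound exposure. Values represent inhibition relative to vehicle.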
Turning to `CCCNC=O`, the growth inhibition is -5.1%.

For `CN(C)c1ccc(/C=C(\C#N)c2ccccc2Br)cc1`, the growth inhibition is 29.6%.

Take `CN(C)CCNc1ncnc2nc(-c3ccc4ccccc4c3)[nH]c12`: the growth inhibition was 3.05%.

Turning to `CCCCCCC(=O)CC(SCCS)c1ccc(Cl)c(Cl)c1` (centres undefined), the growth inhibition was -1.4%.

`COC1=C(c2ccccc2)P(=O)(Cc2ccccc2)C2CCCC12` (centres undefined): the growth inhibition was 21.4%.

In the case of `CNCC1OC(OC)C2OC(C)(C)OC12` (centres undefined), the growth inhibition is -21.1%.

As to `CCCCCCCC/C=C/CCCCCCCC(=O)NN(C)C`, the growth inhibition was -3.95%.

Regarding `COCC1OC(n2cc(C)c(=O)n(C)c2=O)CC1OC` (centres undefined), the growth inhibition is 24.4%.

`CCCCCCCCCCCCCCCCCC1=NCC(C)O1` (centres undefined): the growth inhibition was 13.3%.

For `CC(=O)c1cccc(NC(=O)Oc2ccc(C(=O)OCc3ccccc3)cc2)c1`, the growth inhibition is 92.2% (active).

On to `CCOCCOC(=O)CCCCCCCCC(=O)OCCOCC`, for which the growth inhibition was 25.6%.

For the molecule `Cc1ccccc1NC(=O)CC(=O)N1N=C(N(CCC#N)c2ccccc2Cl)CC1c1ccccc1` (centres undefined), the growth inhibition was -10.1%.

As to `CS/C(=C\c1ccc(C(=O)c2ccc(C)cc2)n1C)S(C)=O` (centres undefined), the growth inhibition was -0.7%.

Take `COC(=O)c1oc([N+](=O)[O-])c(-c2ccccc2)c1-c1ccccc1`: the growth inhibition is 6.85%.

Take `CCN(CC)c1ccc2c(c1)Cc1ccccc1-2`: the growth inhibition is -18.9%.

Consider `C=C(C)C(O)C(O)C(=C)C` (centres undefined), for which the growth inhibition is 12.9%.

Turning to `CNc1ccn(C2OC(CO)C(O)C2O)c(=O)n1` (centres undefined), the growth inhibition is 10.1%.

With `COC(=O)C(/C(=N/N)C(=O)Nc1cc(Cl)ccc1Cl)c1nc2ccc([N+](=O)[O-])cc2[nH]c1=O` (centres undefined), the growth inhibition was 13.9%.

As to `Nc1nc(N)nc(COc2ccccc2Cl)n1`, the growth inhibition was 15.2%.

Regarding `Cc1ccc(S(=O)(=O)N2CN3CN(C2)CN(S(=O)(=O)c2ccc(C)cc2)C3)cc1`, the growth inhibition was 6.4%.

For `CC(C)(C)C1CCC(=NO)CC1` (centres undefined), the growth inhibition was 14.3%.

Turning to `COc1cccc(NC(=O)CC(=O)N/N=C/c2ccc(N(CCC#N)CCC#N)c(I)c2)c1`, the growth inhibition was -5.55%.

Consider `c1ccc2c(c1)ccc1c3ccccc3ncc21`, for which the growth inhibition is 0.75%.

With `c1ccc(-c2cc(-c3ccncc3)cc(-c3ccncc3)n2)cc1`, the growth inhibition was -1.9%.

Turning to `O=C1C=CC(=O)N1n1c(-c2ccccc2)n[nH]c1=O`, the growth inhibition was -8%.

Take `O=C1OCC2CC1C(=O)O2` (centres undefined): the growth inhibition is -3.6%.

In the case of `CN1C(=O)C(O)(c2c3c(c(C4(O)C(=O)N(C)c5ccccc54)c4c2OCO4)OCO3)c2ccccc21` (centres undefined), the growth inhibition is -5.2%.
